# Measurements published in paper PMC5913336, “True equilibrium measurement of transcription factor-DNA binding affinities using automated polarization microscopy”.
# Target: T1, Ems (Drosophila melanogaster, UniProt P18488 373-462)
# T1 sequence: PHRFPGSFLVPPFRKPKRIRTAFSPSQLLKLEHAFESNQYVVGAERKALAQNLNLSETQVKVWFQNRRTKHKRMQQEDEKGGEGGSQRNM
# Test: FP; 33 mM phosphate pH 7.0, 90 mM NaCl, 0.01% Tween 20, 0.1 mM DTT, 0.5% agarose; room temperature
# Settings: tags: N-GST (pGEX-6P-1, kept); dsDNA, one strand shown
Sequence,binding signal,Kd [nM]
CAGGTAATTAGCTCA,1.11 Kd / Kd of best base at the position,
CACGTACTTAGCTCA,47.3 Kd / Kd of best base at the position,
CACGTAATTATCTCA,1.9 Kd / Kd of best base at the position,
CACGCAATTAGCTCA,2.2 Kd / Kd of best base at the position,
TACGTAATTAGCTCA,1.04 Kd / Kd of best base at the position,
CACGTCATTAGCTCA,1.28 Kd / Kd of best base at the position,
CACGTAGTTAGCTCA,74.7 Kd / Kd of best base at the position,
CACGTAATTTGCTCA,10.5 Kd / Kd of best base at the position,
CACGGAATTAGCTCA,38.4 Kd / Kd of best base at the position,
CCCGTAATTAGCTCA,1.04 Kd / Kd of best base at the position,
CACGTAATTCGCTCA,43.1 Kd / Kd of best base at the position,
CACGTATTTAGCTCA,11.1 Kd / Kd of best base at the position,
CACGTAATTAGGTCA,7.3 Kd / Kd of best base at the position,
CACGTAATTACCTCA,1.46 Kd / Kd of best base at the position,
CACGTAATTGGCTCA,8.18 Kd / Kd of best base at the position,
CACGAAATTAGCTCA,16.8 Kd / Kd of best base at the position,
GACGTAATTAGCTCA,1.01 Kd / Kd of best base at the position,
CACGTAATTAGCCCA,4.42 Kd / Kd of best base at the position,
CATGTAATTAGCTCA,1.24 Kd / Kd of best base at the position,
CACGTAAATAGCTCA,54.5 Kd / Kd of best base at the position,

Sequence,binding signal,Kd [nM]
CACGTAATTAGCTCG,2.39 Kd / Kd of best base at the position,
CACGTAATTAGCTCA,,~1.7
CGCGTAATTAGCTCA,1.07 Kd / Kd of best base at the position,
CACGTAATTAGCGCA,6.39 Kd / Kd of best base at the position,
CACGTAATAAGCTCA,35.3 Kd / Kd of best base at the position,
CACATAATTAGCTCA,1.34 Kd / Kd of best base at the position,
CACGTGATTAGCTCA,30.7 Kd / Kd of best base at the position,
CACGTAATGAGCTCA,6.94 Kd / Kd of best base at the position,
CACGTAATTAGCTGA,4.73 Kd / Kd of best base at the position,
CACGTAATTAGTTCA,3.85 Kd / Kd of best base at the position,
CACGTAAGTAGCTCA,63.6 Kd / Kd of best base at the position,
CACGTAATTAGCTAA,3.58 Kd / Kd of best base at the position,
CACGTAACTAGCTCA,72.2 Kd / Kd of best base at the position,
CACTTAATTAGCTCA,2.71 Kd / Kd of best base at the position,
CACCTAATTAGCTCA,1.08 Kd / Kd of best base at the position,
CTCGTAATTAGCTCA,1.19 Kd / Kd of best base at the position,
CACGTAATTAGCACA,5.4 Kd / Kd of best base at the position,
AACGTAATTAGCTCA,1.04 Kd / Kd of best base at the position,
CACGTAATCAGCTCA,40.1 Kd / Kd of best base at the position,
CACGTAATTAGCTCC,3.56 Kd / Kd of best base at the position,
